# Laboratory results: PubChem BioAssay AID743446 (Broad Institute, 2014)
# Results with a measured potency or affinity are listed apart. A number with no mark means an inactive call. The rule behind the calls is not given here.
# Experiment: HEK293 cell cytotoxicity, dose response, cytotoxicity control, plate reader, cherry-picked samples (AID 743446)
# Details: hits give low values; at 26 µM unless noted
row,SMILES,max activity
1,CC(C)(C)C(=O)Nc1ccc(NC(=O)c2ccco2)nc1,11.3% [at 0.38 µM]
2,C[C@@H]1CN([C@@H](C)CO)C(=O)c2cc(NS(=O)(=O)c3ccc(F)cc3)ccc2O[C@H]1CN(C)Cc1ccc(-c2ccccc2)cc1,-27.1%
3,O=C(O)c1c2c(nc3ccccc13)/C(=C/c1ccc(O)cc1)CC2,22.6%
4,C[C@H]1CCCCO[C@@H](CN(C)C(=O)Nc2ccc(F)cc2)[C@@H](C)CN([C@@H](C)CO)C(=O)c2cc(NC(=O)C3CCCCC3)ccc2O1,-14.5% [at 6 µM]
5,Cc1ccnc(Nc2nc(-c3sc(C)nc3C)cs2)c1,-16.3% [at 6 µM]
